In the supplement of paper PMC3342239:
Where a name gives a salt, the structure may show the parent alone.

Tested on: Saccharomyces cerevisiae
Test: fraction of cells in G1 phase (DNA content, flow cytometry); higher = more cells with unreplicated DNA (G1 delay)
Conditions: temperature: 30 C; YPD; JTY2953 pdr5 snq2 (sensitized); drug added to: cultures diluted from stationary phase; 6-7 h
Outline: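 Overnight cultures of sensitized JTY2953 were diluted 1∶200 into drug at a final 20 µg/ml and fixed after 6–7 h, and further runs treated dividing JTY2953 or BY4741, fixing them 6 h and 4.33 h later respectively. All growth used YPD at 30°C with S. cerevisiae and library drugs. After ethanol fixation and SYTOX Green staining, flow cytometry recorded 10,000 events. The G1 fraction equals the Dean-Jett-Fox G1 peak area over the G1 plus G2/M areas.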

Compound | fraction of cells in G1 phase
CC(=O)OCC(CCn1cnc2cnc(N)nc21)COC(C)=O [Famciclovir] (62.2396 µM) | 0.505
CO[C@H]1C[C@H](O[C@H]2[C@H](C)[C@@H](O[C@@H]3O[C@H](C)C[C@H](N(C)C)[C@H]3OC(C)=O)[C@@H](C)C[C@@]3(CO3)C(=O)[C@H](C)[C@@H](OC(C)=O)[C@@H](C)[C@@H](C)OC(=O)[C@@H]2C)O[C@@H](C)[C@@H]1OC(C)=O [Troleandomycin] (24.5704 µM) | 0.489
Cc1scc2c1N(C(=O)CN1CCN(C)CC1)c1ccccc1NC2=O [Telenzepine 2HCl] (53.9845 µM) | 0.498
CCCN[C@H]1CCc2nc(N)sc2C1 [Pramipexole] (94.6382 µM) | 0.48
CCOC(=O)[C@H](CCc1ccccc1)N[C@@H](C)C(=O)N1Cc2ccccc2C[C@H]1C(=O)O [Quinapril HCl] (45.6071 µM) | 0.482
N/C(=N\C(=O)c1nc(Cl)c(N)nc1N)NCc1ccccc1 [Benzamil HCl] (56.1482 µM) | 0.493
CNCCCC12CCC(c3ccccc31)c1ccccc12 [Maprotiline HCl] (72.0947 µM) | 0.475
CC[C@]1(O)C[C@H]2CN(CCc3c([nH]c4ccccc34)[C@@](C(=O)OC)(c3cc4c(cc3OC)N(C=O)[C@H]3[C@@](O)(C(=O)OC)[C@H](OC(C)=O)[C@]5(CC)C=CCN6CC[C@]43[C@@H]65)C2)C1 [Vincristine sulfate] (24.243 µM) | 0.481
COc1ccc(CCN(C)CCCC(C#N)(c2ccc(OC)c(OC)c2)C(C)C)cc1OC (stereo not drawn) [Verapamil] (40.7249 µM) | 0.507
CC(C)C[C@H](NC(=O)[C@@H](Cc1c[nH]c2ccccc12)NC(=O)[C@H](Cc1ccc(O)cc1)NC(=O)[C@H](CO)NC(=O)[C@H](Cc1c[nH]c2ccccc12)NC(=O)[C@H](Cc1c[nH]cn1)NC(=O)[C@@H]1CCC(=O)N1)C(=O)N[C@@H](CCCNC(=N)N)C(=O)N1CCC[C@H]1C(=O)NCC(N)=O [Triptorelin] (15.2499 µM) | 0.468
COc1cc2c3cc1Oc1cc(ccc1O)C[C@@H]1c4c(cc(OC)c(O)c4Oc4ccc(cc4)C[C@@H]3N(C)CC2)CC[N+]1(C)C [Tubocurarine Cl  (+)] (32.8004 µM) | 0.464
COc1ccccc1O [Guaiacol] (161.108 µM) | 0.531
CC(C)NCC(O)COc1ccc(CCOCC2CC2)cc1 (stereo not drawn) [Betaxolol HCl] (65.054 µM) | 0.525
Cc1cnc(NC(=O)C2=C(O)c3ccccc3S(=O)(=O)N2C)s1 [Meloxicam] (56.9143 µM) | 0.501
COc1c(C)c2c(c(O)c1C/C=C(\C)CCC(=O)OCCN1CCOCC1)C(=O)OC2 [Mycophenolate mofetil] (46.1355 µM) | 0.513
CC(C(=O)O)c1cccc(C(=O)c2ccccc2)c1 (stereo not drawn) [Ketoprofen] (78.6509 µM) | 0.502
COc1cc2c(cc1OC)C(=O)C(CC1CCN(Cc3ccccc3)CC1)C2 (stereo not drawn) [Donepezil HCl] (48.0769 µM) | 0.515
CCC1(c2ccccc2)NC(=O)N(C)C1=O (stereo not drawn) [Mephenytoin] (91.6348 µM) | 0.522
N=C(N)N/N=C/c1c(Cl)cccc1Cl [Guanabenz acetate] (86.548 µM) | 0.488

Compound | fraction of cells in G1 phase
CCC[C@@H]1C[C@@H](C(=O)N[C@@H]([C@H]2O[C@H](SC)[C@H](O)[C@@H](O)[C@H]2O)[C@@H](C)O)N(C)C1 [Lincomycin] (49.195 µM) | 0.539
COc1ccc(C2CNC(=O)C2)cc1OC1CCCC1 (stereo not drawn) [Rolipram] (72.6347 µM) | 0.497
CC(=O)O[C@]1(C(C)=O)CC[C@H]2[C@@H]3C=C(C)C4=CC(=O)CC[C@]4(C)[C@H]3CC[C@@]21C [Megestrol acetate] (52.0129 µM) | 0.575
NC(=O)OCC(COC(N)=O)c1ccccc1 [Felbamate] (83.9631 µM) | 0.505
Nc1nc2ccc(OC(F)(F)F)cc2s1 [Riluzole HCl] (85.3967 µM) | 0.551
CCC[S+]([O-])c1ccc2[nH]c(NC(=O)OC)nc2c1 (stereo not drawn) [Ricobendazole] (71.0895 µM) | 0.485
CO/N=C(\C(=O)N[C@@H]1C(=O)N2C(C(=O)O)=C(COC(C)=O)CS[C@H]12)c1csc(N)n1 [Cefotaxime acid] (43.9106 µM) | 0.485
C=C[C@H]1CN2CC[C@H]1C[C@H]2[C@H](O)c1ccnc2ccc(OC)cc12 [Quinine] (55.417 µM) | 0.5
C[C@H]1C[C@H]2[C@@H]3CCC4=CC(=O)C=C[C@]4(C)[C@@]3(F)[C@@H](O)C[C@]2(C)[C@@]1(O)C(=O)CO [Betamethasone] (39.6353 µM) | 0.508
COc1cc(C(=O)NS(=O)(=O)c2ccccc2C)ccc1Cc1cn(C)c2ccc(NC(=O)OC3CCCC3)cc12 [Zafirlukast] (34.741 µM) | 0.509
O=C1NC(=O)C(c2ccccc2)(c2ccccc2)N1 [Phenytoin] (79.2785 µM) | 0.535
CN[C@@H]1[C@@H](O[C@H]2O[C@H](CO)[C@@H](N)[C@H](O)[C@H]2O)OC2C[C@@H](N)[C@@H](O[C@H]3[C@H](O)[C@@H](O)[C@H](N)C[C@@H]3N)OC2[C@@H]1O (stereo partly drawn) [Apramycin] (37.0653 µM) | 0.449
CCCSc1ccc2[nH]c(NC(=O)OC)nc2c1 [Albendazole] (75.3761 µM) | 0.475
COCc1c(C(C)C)nc(C(C)C)c(/C=C/[C@@H](O)C[C@@H](O)CC(=O)O)c1-c1ccc(F)cc1 [Cerivastatin] (43.5196 µM) | 0.448
CC(=O)SCC(Cc1ccccc1)C(=O)NCC(=O)OCc1ccccc1 (stereo not drawn) [Racecadotril] (51.8826 µM) | 0.509
COc1cc2nc(N(C)CCCNC(=O)C3CCCO3)nc(N)c2cc1OC (stereo not drawn) [Alfuzosin] (51.3611 µM) | 0.523
Nc1nc(Cl)nc2c1ncn2[C@@H]1O[C@H](CO)[C@@H](O)[C@@H]1F [Clofarabine] (65.8583 µM) | 0.465
Cn1nnc2c(C(N)=O)ncn2c1=O [Temozolomide] (103.011 µM) | 0.48
O=C(NCCNCC(O)COc1ccc(O)cc1)N1CCOCC1 (stereo not drawn) [Xamoterol hemifumarate] (58.9284 µM) | 0.518
